Test results reported in PubChem BioAssay (NCATS).
Records with an inconclusive call do not appear. Entries that show only a call come without a potency. A number with no mark means an inactive call. Calls of active or inactive are those of the source. Calls come from the whole dose curve; as a rule, active = well fitted curve in the direction sought with a large enough effect; inconclusive = small, poorly fitted or top-dose-only effect, or another doubt; inactive = no such curve, though single readings can be large; an effect the other way counts as inactive or inconclusive.

What was measured:
[1] = target: Rap guanine nucleotide exchange factor 3 (Homo sapiens) (UniProt O95398); experiment: Confirmatory qHTS for antagonist of cAMP-regulated guanine nucleotide exchange factor 3 (EPAC1) (AID 1645880); details: EPAC1 Rap1B-BODIPY-GDP exchange, fluorescence; activity, negative = inhibition: at 115 µM (top of the series); note: nearly all actives have a fitted effect of over 55% in size; note: potency is the fitted concentration of half-maximal effect
Outline: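 Released BODIPY-GDP fluoresces less than Rap1-bound BODIPY-GDP; the signal is followed at 480/540 nm at 5-min intervals over 30 min, after 5 min at room temperature. Reactions contain 100 nM EPAC1, 250 nM RAP1B-BODIPY-GDP and 50 uM GDP; results are normalized to ATA and DMSO.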

[2] = target: Rap guanine nucleotide exchange factor 3 (Homo sapiens) (UniProt O95398); experiment: Confirmatory qHTS for agonist of cAMP-regulated guanine nucleotide exchange factor 3 (EPAC1) (AID 1645881);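 note: EPAC1 catalysed release of BODIPY-GDP from Rap1B seen as fluorescence loss; nearly all actives have a fitted effect of over 75% in size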
[3] = target: Rap guanine nucleotide exchange factor 4 (Homo sapiens) (UniProt Q8WZA2); experiment: Confirmatory qHTS for agonist of cAMP-regulated guanine nucleotide exchange factor 4 (EPAC2) (AID 1645884);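 note: nucleotide exchange releases bodipy-GDP from Rap1 and this lowers its fluorescence; nearly all actives have a fitted effect of over 65% in size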
[4] = target: Rap guanine nucleotide exchange factor 3 (Homo sapiens) (UniProt O95398); experiment: Counterscreen qHTS for antagonist of cAMP-regulated guanine nucleotide exchange factor 3 (EPAC1) (AID 1645888)
Outline: (§1)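 Rap1B–BODIPY-GDP (250 nM) with 50 uM GDP; compounds pin-transferred to 9.74 nM–152 uM final (activator) or from 7.32 nM upwards (inhibitor). Fluorescence Ex/Em 480/540 nm read at 5 and 30 min, then after adding cAMP or buffer, at room temperature.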

[5] = target: Rap guanine nucleotide exchange factor 3 (Homo sapiens) (UniProt O95398); experiment: Counterscreen qHTS for agonist of cAMP-regulated guanine nucleotide exchange factor 3 (EPAC1) (AID 1645889); note: nearly all actives have a fitted effect of over 40% in size; note: potency is the fitted concentration of half-maximal effect
Outline: as §1

Chain of Rap guanine nucleotide exchange factor 4 (Homo sapiens) (Q8WZA2 whole entry, looked up): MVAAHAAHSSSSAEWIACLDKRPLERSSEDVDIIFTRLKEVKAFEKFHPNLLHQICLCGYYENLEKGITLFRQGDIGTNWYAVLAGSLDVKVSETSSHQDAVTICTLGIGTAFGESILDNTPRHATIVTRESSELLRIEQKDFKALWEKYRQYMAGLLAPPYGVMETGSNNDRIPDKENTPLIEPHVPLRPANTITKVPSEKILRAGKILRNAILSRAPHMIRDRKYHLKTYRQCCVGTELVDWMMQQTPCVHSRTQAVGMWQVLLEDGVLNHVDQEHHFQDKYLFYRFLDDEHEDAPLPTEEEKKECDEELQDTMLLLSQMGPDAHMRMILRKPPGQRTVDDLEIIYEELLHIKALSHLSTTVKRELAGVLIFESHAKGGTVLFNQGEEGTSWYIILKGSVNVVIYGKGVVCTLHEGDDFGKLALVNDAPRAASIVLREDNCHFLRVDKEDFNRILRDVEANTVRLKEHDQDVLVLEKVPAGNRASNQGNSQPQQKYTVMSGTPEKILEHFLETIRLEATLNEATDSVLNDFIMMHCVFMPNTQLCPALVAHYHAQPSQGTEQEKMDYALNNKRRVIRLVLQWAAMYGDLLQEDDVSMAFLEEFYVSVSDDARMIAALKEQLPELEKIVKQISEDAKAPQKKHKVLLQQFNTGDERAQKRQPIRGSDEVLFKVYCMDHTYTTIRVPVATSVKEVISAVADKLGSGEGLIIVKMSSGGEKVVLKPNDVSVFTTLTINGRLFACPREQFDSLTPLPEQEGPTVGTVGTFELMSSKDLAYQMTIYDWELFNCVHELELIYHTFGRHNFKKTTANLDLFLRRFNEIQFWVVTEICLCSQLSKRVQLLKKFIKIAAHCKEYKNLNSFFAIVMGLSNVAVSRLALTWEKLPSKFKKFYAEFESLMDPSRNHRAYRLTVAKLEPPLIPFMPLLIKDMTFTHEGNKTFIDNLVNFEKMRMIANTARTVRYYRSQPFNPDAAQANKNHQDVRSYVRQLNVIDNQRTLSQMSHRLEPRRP
Chain of Rap guanine nucleotide exchange factor 3 (Homo sapiens) (O95398 whole entry, looked up): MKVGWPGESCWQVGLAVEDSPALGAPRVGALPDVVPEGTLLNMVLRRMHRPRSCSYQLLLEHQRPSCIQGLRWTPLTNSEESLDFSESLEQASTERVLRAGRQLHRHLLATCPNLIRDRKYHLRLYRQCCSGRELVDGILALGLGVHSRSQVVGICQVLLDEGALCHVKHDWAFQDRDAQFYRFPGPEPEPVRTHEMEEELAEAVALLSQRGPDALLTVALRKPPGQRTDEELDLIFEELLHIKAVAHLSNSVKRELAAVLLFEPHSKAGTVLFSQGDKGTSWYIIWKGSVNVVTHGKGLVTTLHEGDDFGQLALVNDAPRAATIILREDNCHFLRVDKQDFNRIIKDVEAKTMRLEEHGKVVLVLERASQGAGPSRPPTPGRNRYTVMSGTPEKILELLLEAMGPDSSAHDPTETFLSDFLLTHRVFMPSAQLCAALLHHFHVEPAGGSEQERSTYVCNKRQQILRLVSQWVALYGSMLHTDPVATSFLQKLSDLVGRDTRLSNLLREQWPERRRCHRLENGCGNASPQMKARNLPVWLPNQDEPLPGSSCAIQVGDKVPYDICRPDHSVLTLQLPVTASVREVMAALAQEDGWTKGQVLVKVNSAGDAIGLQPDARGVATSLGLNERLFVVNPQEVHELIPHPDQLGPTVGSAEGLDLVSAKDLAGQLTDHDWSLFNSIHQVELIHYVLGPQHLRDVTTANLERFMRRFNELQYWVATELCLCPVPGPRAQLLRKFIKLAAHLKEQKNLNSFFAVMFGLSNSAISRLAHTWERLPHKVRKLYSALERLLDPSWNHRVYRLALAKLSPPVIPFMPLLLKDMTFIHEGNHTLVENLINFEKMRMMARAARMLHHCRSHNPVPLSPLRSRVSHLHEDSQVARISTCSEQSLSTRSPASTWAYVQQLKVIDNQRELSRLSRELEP

Row | SMILES | Potency [1] | Potency [2] | Potency [3] | Potency [4] | Potency [5] | activation [3] | activity change, negative = inhibition [4] | activation [5]
1 | Nc1nnc(CC(=O)N/N=C/c2cc([N+](=O)[O-])cc(Br)c2O)s1 | 10.7 µM (active) | inactive | inactive | inactive | inactive |  |  | 
2 | Cc1onc(-c2c(Cl)cccc2Cl)c1C(=O)c1ccc(F)cc1 | inactive | inactive | inactive | inactive | inactive |  |  | 
3 | CCCN(C(=O)COC(=O)COc1c(C)cccc1C)c1c(N)n(Cc2ccccc2)c(=O)[nH]c1=O | inactive | inactive | inactive | inactive | inactive |  |  | 
4 | CNc1ccc(-c2nc(-c3ccco3)no2)cc1[N+](=O)[O-] | inactive | inactive | inactive | inactive | inactive |  |  | 
5 | Cc1ccc2nc(N3C(=O)C(O)=C(C(=O)c4ccc(C)o4)C3c3ccc(O)cc3)sc2c1 (stereo not given) | 37.9 µM (active) | inactive | inactive | inactive | inactive |  |  | 
6 | COc1ccc([C@H]2CC(=O)C=C(c3cc(OC)ccc3OC)C2)cc1 | inactive | inactive | inactive | inactive | inactive |  |  | 
7 | O=C1CC(=O)Nc2cc(S(=O)(=O)Nc3ccc(Cl)c(C(F)(F)F)c3)ccc2N1 | inactive | inactive | inactive | inactive | inactive |  |  | 
8 | O=C(O)CN1C(=O)/C(=C\c2cc(Br)ccc2OCc2ccccc2Cl)SC1=S | 33.8 µM (active) | inactive | inactive | inactive | inactive |  |  | 
9 | Nc1nc2c(ncn2[C@@H]2O[C@H](CNS(=O)(=O)N3CCCC3)[C@@H](O)[C@H]2O)c(=O)[nH]1 | inactive | inactive | inactive | inactive | inactive |  |  | 
10 | CC(C(=O)Nc1ccc(O)c(C(=O)O)c1)N1C(=O)/C(=C/c2cccs2)SC1=S (stereo not given) | 37.9 µM (active) | inactive | inactive | inactive | inactive |  |  | 
11 | CCCC(=O)NCCCc1nc2ccccc2n1C | inactive | inactive | inactive | inactive | inactive |  |  | 
12 | Cc1ccc(SCCSc2ncccn2)cc1 | inactive | inactive |  |  |  | -2.5% [at 17.1 µM, percent relative to cAMP agonist control] | -17.4% [at 30.8 µM] | -4.72% [at 30.8 µM]
13 | CCC(C(=O)OC(C)C)c1ccc2ccccc2c1 (stereo not given) | inactive | inactive | inactive | inactive | inactive |  |  | 
14 | O=C(C1CC1)N1c2ccccc2Sc2ccccc21 | inactive | inactive | inactive | inactive | inactive |  |  | 
15 | CCC(=O)NC(c1ccc(C)cc1)c1cc([N+](=O)[O-])c2cccnc2c1O (stereo not given) | 53.6 µM (active) | inactive | inactive | inactive | inactive |  |  | 
16 | O=C(O)CCSc1nnc(COc2cccc3ccccc23)n1-c1cccc(Cl)c1 | inactive | inactive | inactive | inactive | inactive |  |  | 
17 | CCCNC(=O)Cn1c(=O)/c(=C/c2ccc(-c3ccc([N+](=O)[O-])cc3)o2)s/c1=C\C(=O)C(C)(C)C | 37.9 µM (active) | inactive | inactive | inactive | 5.01 µM (active) |  |  | 
18 | CCOC(=O)C1=C(C)N=c2s/c(=C\c3ccc(OCC(=O)O)cc3)c(=O)n2C1c1ccc(OC(C)C)cc1 (stereo not given) | 75.7 µM (active) | inactive | inactive | inactive | inactive |  |  | 
19 | Cc1cc(/C=C2\SC(=S)NC2=O)c(C)n1-c1ccc(O)cc1 | 84.9 µM (active) | inactive | inactive | inactive | inactive |  |  | 
20 | COc1ccccc1OCCOc1ccc(/C=C2\C(=N)N3N=C(S(C)(=O)=O)SC3=NC2=O)cc1 | 67.5 µM (active) | inactive | inactive | inactive | inactive |  |  | 
21 | CCCCCN(C(=O)CCC(=O)OCC(=O)N1CCC(C)CC1)c1c(N)n(CCCC)c(=O)[nH]c1=O | inactive | inactive | inactive | inactive | inactive |  |  | 
22 | O=C(O)CN1C(=O)/C(=C\c2cc(Br)ccc2OCc2ccc([N+](=O)[O-])cc2)SC1=S | 30.1 µM (active) | inactive | inactive | inactive | inactive |  |  | 
23 | O=C(O)c1ccccc1N=N/C(=N/Nc1cc(S(=O)(=O)O)ccc1O)c1ccccc1 | 44.7 µM (active) | inactive |  |  |  | -5.11% [at 17.1 µM, percent relative to cAMP agonist control] | -3.19% [at 30.8 µM] | -1.6% [at 30.8 µM]

Row | SMILES | Potency [1] | Potency [2] | Potency [3] | Potency [4] | Potency [5] | activation [3] | activity change, negative = inhibition [4] | activation [5]
24 | Cc1noc(C)c1C(=O)N(CC(C)C)c1nc2ccccc2s1 | inactive | inactive | inactive | inactive | inactive |  |  | 
25 | O=C(O)c1ccccc1NS(=O)(=O)c1ccc(N/N=C/c2cccc(O)c2O)c([N+](=O)[O-])c1 | 9.53 µM (active) | inactive | inactive | inactive | inactive |  |  | 
26 | CCCS(=O)(=O)NC(=O)C1(C)CCN(C(=O)c2cccc(OC(F)(F)F)c2)C1 (stereo not given) | inactive | inactive | inactive | inactive | inactive |  |  | 
27 | Cc1ccc2oc(C(=O)N3CCCCCC3)c(C)c2c1 | inactive | inactive | inactive | inactive | inactive |  |  | 
28 | COc1nc(-c2ccccc2)c2cc(Br)ccc2n1 | inactive | inactive |  |  |  | -6.23% [at 17.1 µM, percent relative to cAMP agonist control] | 8.88% [at 30.8 µM] | 24.2% [at 30.8 µM]
29 | COc1ccc(OC)c(C(C[N+](=O)[O-])c2c(C)cc3ccccn23)c1 (stereo not given) | inactive | inactive | inactive | inactive | inactive |  |  | 
30 | COc1ccc2nc(N3C(=O)C(O)=C(C(=O)c4ccco4)C3c3ccc(C)o3)sc2c1 (stereo not given) | 26.9 µM (active) | inactive | inactive | inactive | inactive |  |  | 
31 | CCOC(=O)CSc1nc2c(c(=O)n(C)c(=O)n2C)n1Cc1ccccc1F | inactive | inactive | inactive | inactive | inactive |  |  | 
32 | CC1CN(C(=O)CCC(=O)NCc2ccc(F)cc2)c2ccccc2S1 (stereo not given) | inactive | inactive |  |  |  | -4.63% [at 17.1 µM, percent relative to cAMP agonist control] | -2.67% [at 30.8 µM] | 31.5% [at 30.8 µM]
33 | CCOC(=O)c1c(NC(=O)/C=C/C(=O)O)sc(C)c1-c1ccc(C(C)(C)C)cc1 | 42.6 µM (active) | inactive | inactive | inactive | inactive |  |  | 
34 | CCN(CC(=O)Nc1ccccc1C(=O)NC1CC1)Cc1cccs1 | inactive | inactive | inactive | inactive | inactive |  |  | 
35 | O=C(Cc1ccc(Br)cc1)N(Cc1ccccc1)c1ccccn1 | inactive | inactive | inactive | inactive | inactive |  |  | 
36 | Cc1ccc([C@H]2C(C(=O)O)=CC[C@@H](c3ccc(C(C)C)cc3)N2S(=O)(=O)c2ccc(C)cc2)cc1 | 75.7 µM (active) | inactive | inactive | inactive | inactive |  |  | 
37 | Cc1ccc(S(=O)(=O)Nc2ccc3ccccc3c2[N+](=O)[O-])cc1 | 75.7 µM (active) | inactive | inactive | inactive | inactive |  |  | 
38 | COC(=O)c1cn(C(=O)c2ccccc2Cl)c2ccccc12 | inactive | inactive |  |  |  | 7.27% [at 17.1 µM, percent relative to cAMP agonist control] | -1.26% [at 30.8 µM] | 20.7% [at 30.8 µM]
39 | COc1ccccc1C1CC(=O)Oc2cc(C)cc(C)c21 (stereo not given) | inactive | inactive |  |  |  | 3.14% [at 17.1 µM, percent relative to cAMP agonist control] | -8.23% [at 30.8 µM] | 7.71% [at 30.8 µM]
40 | COc1cc(/C=C2/C(=O)NN(c3ccc(Cl)c(Cl)c3)C2=O)cc([N+](=O)[O-])c1O | 6.75 µM (active) | inactive | inactive | inactive | inactive |  |  | 
41 | Cc1ncc(CO)c2c1Oc1nc(-c3ccccc3F)nc(SCC(=O)N(C)c3ccccc3)c1C2 | 30.1 µM (active) | inactive | inactive | inactive | inactive |  |  | 
42 | COc1ccc(C(=O)c2ccc(Cl)cc2)c(OC)c1OC | inactive | inactive |  |  |  | 6.47% [at 17.1 µM, percent relative to cAMP agonist control] | -1.07% [at 30.8 µM] | 6.99% [at 30.8 µM]
43 | COc1ccc(C2CC(=O)c3ccccc3O2)cc1 (stereo not given) | inactive | inactive | inactive | inactive | inactive |  |  | 
44 | O=C(NN1C(=O)/C(=C/c2ccc(O)c([N+](=O)[O-])c2)SC1=S)c1ccccc1Cl | 84.9 µM (active) | inactive | inactive | inactive | inactive |  |  | 
45 | COCc1cc(C)nc(SCC(=O)c2ccc(O)c(O)c2)c1C#N | 37.9 µM (active) | inactive | inactive | inactive | inactive |  |  | 
46 | Cc1ccc(N(C(=O)c2ccccc2Cl)C2=NC(C)CS2)c(C)c1 (stereo not given) | inactive | inactive |  |  |  | 5.24% [at 17.1 µM, percent relative to cAMP agonist control] | -24.5% [at 30.8 µM] | 26.9% [at 30.8 µM]
